The results in this text go back to PubChem BioAssay.

Assay [1] has as its system Human papillomavirus type 1a protein E7 (residues 44-93). The assay can be described thus: HPV1a E7 fragment binders on microarrays, primary screen, biochemical, small-molecule microarray, residues 44-93, 635 nm fluorescence (AID 1108).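 Further: E7 fragment applied at 1 µg/mL in TBST for 1 h at 4 C; score combines spot fluorescence with its signal to noise ratio.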 Particulars: small-molecule microarray binding, fluorescence 635 nm; higher = more signal.
A short description of assay [2]: modulators of HCV replicon luciferase signal, primary screen, HCV replication inhibitor project, Huh7 cells, luciferase reporter (AID 1109).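 Further: huh7 hepatoma cells harbouring a luciferase neomycin HCV replicon reporter; luciferase luminescence as measure of HCV replicon replication; test concentration not given here.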 The settings on record: 48 h, higher = more signal. A general note: In antiviral work, replicon cells carry a viral genome segment that copies itself.
Assay [3] deals with Left-right determination factor 2 (Homo sapiens) (UniProt O00292). The assay can be described thus: LEFTY2 binders on small-molecule microarrays, primary screen, biochemical, small-molecule microarray, 635 nm fluorescence scan (AID 1110). The settings on record: LEFTY2 binding, higher = more signal.
Sequence of Left-right determination factor 2 (Homo sapiens) (O00292 whole entry, looked up): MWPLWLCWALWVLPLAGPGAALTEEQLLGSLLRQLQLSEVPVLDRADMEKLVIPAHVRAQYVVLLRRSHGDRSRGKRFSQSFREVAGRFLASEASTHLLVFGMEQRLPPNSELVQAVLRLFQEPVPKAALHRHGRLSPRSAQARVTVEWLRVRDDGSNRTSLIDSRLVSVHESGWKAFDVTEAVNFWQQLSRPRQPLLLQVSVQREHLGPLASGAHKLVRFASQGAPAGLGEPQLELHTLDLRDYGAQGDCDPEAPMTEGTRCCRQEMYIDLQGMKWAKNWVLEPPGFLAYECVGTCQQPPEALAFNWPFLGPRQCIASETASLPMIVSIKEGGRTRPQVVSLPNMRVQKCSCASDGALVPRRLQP
Assay [4] addresses Calmodulin-1 (Homo sapiens) (UniProt P0DP23). In words: CALM1 binders on microarrays, EGTA buffer, profiling panel, biochemical, small-molecule microarray, Cy5-labelled CALM1 (AID 1111).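 Further: labelled calmodulin applied in Tris saline Tween buffer holding calcium plus EGTA and DTT.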 Particulars: Cy5-CALM1 binding fluorescence, higher = more signal.
Assay [5] shares this target. The assay can be described thus: calcium-bound CALM1 binders on microarrays, profiling panel, artefact control for SMM control-protein annotation, biochemical, small-molecule microarray, Cy5-labelled CALM1, plus calcium (AID 1112).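 Further: score merges spot fluorescence with signal to noise from triplicate slides.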 The settings on record: Cy5-CALM1 binding fluorescence, higher = more signal.
Assay [6] can be described thus: small-molecule microarray binders of probe aWnt5a, primary screen, biochemical, biotinylated probe, 635/667 nm fluorescence (AID 1113).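 Further: score merges 667 nm fluorescence intensity with signal-to-noise per printed feature.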 The settings on record: higher = more signal.
The nature of assay [7]: small-molecule microarray binders of probe aShh, primary screen, biochemical, biotinylated probe, 635/667 nm fluorescence (AID 1114).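 Further: probe is biotin-labelled aShh protein from a stem cell growth factor screen; measures binding of labelled protein to compounds printed on the slide; score merges feature fluorescence at 667 nm with signal-to-noise.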 Particulars: higher = more signal.
Assay [8] is described as follows: small-molecule microarray binders of probe aNog, primary screen, biochemical, biotinylated probe, 635/667 nm fluorescence (AID 1115).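 Further: probe is biotinylated aNog protein used at 0.15 µg/mL for 1 h at 4 C; z-score combines 667 nm fluorescence of each spot with its signal to noise.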 Particulars: higher = more signal.
In assay [9] the target is Torsin-1A-interacting protein 1 (Homo sapiens) (UniProt Q5JTV8). In words: LAP1 binders from COS7 cell lysate, primary screen, small-molecule microarray, 635/667 nm fluorescence (AID 1116). The settings on record: COS7-hLAP1 lysate binding, 635 nm fluorescence, higher = more signal.
Sequence of Torsin-1A-interacting protein 1 (Homo sapiens) (Q5JTV8 whole entry, looked up): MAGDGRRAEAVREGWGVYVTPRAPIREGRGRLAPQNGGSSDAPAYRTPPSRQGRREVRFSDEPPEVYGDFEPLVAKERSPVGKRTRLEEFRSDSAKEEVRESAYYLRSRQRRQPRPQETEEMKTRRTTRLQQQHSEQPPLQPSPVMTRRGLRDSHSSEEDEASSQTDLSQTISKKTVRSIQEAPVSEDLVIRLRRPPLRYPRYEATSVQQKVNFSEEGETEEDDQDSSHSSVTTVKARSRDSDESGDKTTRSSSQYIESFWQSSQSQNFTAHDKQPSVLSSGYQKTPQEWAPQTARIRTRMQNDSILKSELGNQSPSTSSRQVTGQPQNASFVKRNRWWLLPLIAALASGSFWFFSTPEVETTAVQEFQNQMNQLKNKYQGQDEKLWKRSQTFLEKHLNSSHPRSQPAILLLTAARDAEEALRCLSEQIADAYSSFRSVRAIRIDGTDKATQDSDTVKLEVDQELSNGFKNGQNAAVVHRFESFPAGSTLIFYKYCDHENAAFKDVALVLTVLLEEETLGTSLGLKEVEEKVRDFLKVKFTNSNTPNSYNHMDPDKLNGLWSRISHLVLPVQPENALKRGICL
Assay [10] concerns the target Alpha-bungarotoxin (Bungarus multicinctus) (UniProt P60615). In words: alpha-bungarotoxin binders on microarray, profiling panel, artefact control for SMM control protein annotation, biochemical, small-molecule microarray, Alexa647 label, 635/667 nm fluorescence (AID 1117). The settings on record: alpha-BTX-A647 binding fluorescence, higher = more signal.

Sequence of Alpha-bungarotoxin (Bungarus multicinctus) (P60615 whole entry, looked up): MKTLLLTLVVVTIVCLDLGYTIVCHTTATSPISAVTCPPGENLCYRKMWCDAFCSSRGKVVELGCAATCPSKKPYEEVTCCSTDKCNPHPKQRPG

On to `O=C1C[C@@](C(=O)NCCN2CCOCC2)(c2ccc([N+](=O)[O-])cc2)[C@@H](c2ccc(CO)cc2)N1C1CCCCC1`, for which the composite z-score is 1.39 in assay [1]; 1.06 in assay [3]; 0.502 in [4]; -0.142 in assay [5]; 0.0621 in assay [6]; 0.171 in assay [7]. For the same molecule, the composite z-score in [8] stood at 0.924; in assay [9], 1.6; in assay [10], 0.571. The molecule also came in with a z-score in [2] of -0.867.
As to `COc1cccc([C@H]2N[C@H](C(=O)O)CC[C@@H]2C)c1`, the composite z-score in assay [1] was 0.0991; in [3], 0.0589; in [4] it was 0.0938; in assay [5], 0.334; in assay [6] it was -0.131; in assay [7], -0.458. In addition, the composite z-score was -0.339 in [8], 0.0026 in assay [9] and 0.396 in assay [10]. The molecule also came in with a z-score in assay [2] of 0.53.
In the case of `COC(=O)C[C@H]1O[C@]2(C(=O)N(C)c3ccccc32)[C@@H](C)[C@@H]1[Si](C)(C)c1ccc(OC)cc1`, the composite z-score in [1] was 0.353; in assay [3], 1.02; in [4] it was 0.0348; in [5], -0.327; in assay [6], 0.0502; in assay [7], -0.271. The composite z-score in assay [8] is -0.141; in assay [9], 0.335; in [10] it was 0.449. Further, in [2], the z-score is -2.
In the case of `COC(=O)C1=CC(c2ccc(CO)cc2)=CC(c2cccs2)N(Cc2cccc(OC(F)(F)F)c2)C=C1C(=O)OC` (stereo not given), the composite z-score in assay [1] is 0.532; in assay [3], -0.0215; in assay [4] it was 2.19; in assay [5], 0.815; in assay [6], -0.0236; in [7], 0.685. Besides, the values for the composite z-score in assay [8], in assay [9] and in assay [10] were 1.39, 1.81 and 3.16, respectively. In addition, in [2], the z-score was -1.84.
With `CCCC=C(CCC)[C@@H](NC(=O)c1ccccc1)c1ccccc1`, the composite z-score in [1] was 0.0084; in [3] it was -0.621; in assay [4], 0.323; in [5] it was 1.09; in assay [6], -0.0299; in [7], 0.217. Also, the composite z-score was 0.766 in assay [8], -0.439 in assay [9] and -0.445 in [10]. This molecule had a z-score in assay [2] of -0.12.
Take `COc1ccc([C@H]2C[C@H]3C(Br)=C[C@]2(OC)C(=O)[C@]32CO2)cc1`: the composite z-score in [1] was -0.681; in [3] it was 0.219; in [4] it was -0.408; in [5], -0.668; in assay [6] it was -0.113; in [7], -0.0769. Moreover, the composite z-score in [8] was -0.176; in assay [9], 0.42; in assay [10], -0.268. This molecule also yielded a z-score in assay [2] of -2.26.
Turning to `CN1C(=O)C2C=CC(C(O)C3CC=CCC3)N(Nc3ccccc3)C2C1=O` (stereo not given), the composite z-score in assay [1] was 1.24; in assay [3] it was 0.76; in assay [4] it was 1.55; in [5], 0.129; in assay [6], -0.0792; in assay [7], -0.0289. Also, the figures for the composite z-score in assay [8], in assay [9] and in assay [10] were 0.897, 0.764 and 1.58, respectively. The z-score in assay [2] is -0.556.
For the molecule `O=C(CS)NCCCCCCNC(=O)[C@@H]1C[C@@H]2C(=O)N[C@@H](Cc3ccccc3)C(=O)N2[C@@H]1c1ccc(O)cc1`, the composite z-score is 1.45 in assay [1]; 0.621 in assay [3]; 2.31 in assay [4]; -0.23 in [5]; 0.0179 in assay [6]; -0.177 in assay [7]. For the same molecule, the composite z-score in assay [8] was -0.443; in assay [9], 1; in assay [10], 1.7. This molecule registered a z-score in assay [2] of -0.144.
Take `C=CCC1=C[C@H]2[C@H]([C@@H]3C=C[C@]2(CC=C)C(=O)[C@]32CO2)[C@@]2(CO2)C1=O`: the composite z-score in assay [1] is -0.763; in assay [3] it was 1.24; in [4] it was -1.06; in assay [5], -2.27; in assay [6], 0.133; in assay [7], -0.1. Further, the composite z-score in assay [8] worked out at 2.17; in assay [9], 0.163; in assay [10] it was 0.345. In assay [2], this molecule displayed a z-score of -4.15.
For the molecule `CN1C2C=C(c3ccc(CO)cc3)C(C3C(=O)N(C(N)=O)C(=O)C32)C1c1cccs1` (stereo not given), the composite z-score in [1] is -0.232; in assay [3] it was 0.217; in [4], 0.45; in assay [5], 0.47; in assay [6] it was -0.156; in [7], -0.0769. Also, the composite z-score in [8] is 0.408; in assay [9], 1.24; in [10] it was -1.09. The molecule further returned a z-score in [2] of 0.374.
On to `C=CC(=O)O[C@@H](Cc1ccccc1)[C@H]1C2C=CCCC=C2CN1Cc1cccc(Cl)c1` (stereo not given in full), for which the composite z-score in assay [1] is -2.98; in [3], -0.195; in assay [4], -0.82; in [5], 0.484; in [6], -0.148; in assay [7] it was 0.0022. Moreover, the composite z-score in assay [8] is -0.267; in [9], -0.103; in [10], -0.439. The molecule also registered a z-score in [2] of -1.08.
Take `C=CCN1C(=O)[C@@]2(Cc3ccccc3)N=C(c3ccc(OCCCO)cc3)O[C@H]2c2ccccc21`: the composite z-score in assay [1] is 0.974; in assay [3], 0.525; in assay [4] it was 0.0185; in assay [5], 0.192; in assay [6], -0.0814; in assay [7] it was 0.0469. For the same molecule, the composite z-score in assay [8] was found to be 0.79; in assay [9] it was 2.15; in assay [10] it was 1.66. For the same molecule, the z-score in assay [2] was -2.44.
